Test results published in PubChem BioAssay (EPA / NIEHS).
Calls of active or inactive are those of the source. Rule for the calls: active = hit-call score of the fitted dose curve at least 0.9, where 1 is the maximum; inactive = score below 0.9.

Tests used:
[1] = read-out: Transforming growth factor beta 1 (TGFb1), TGFB1 (gene 7040); experiment: BSK_BE3C_TGFb1: BioMAP Diversity Plus: BE3C Assay for Transforming growth factor beta 1 (TGFb1) Biomarker Activity (AID 2283036); details: primary human bronchial epithelial cells; actives raise or lower the signal
Outline: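 TGF-b1 measured via ELISA, 24 h after chemical dosing of human bronchial epithelial cells (BE3C). Overt cytotoxicity assessed in parallel by SRB (0.1%, TCA-fixed, 560 nm); analysis bidirectional relative to DMSO.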

[2] = read-out: Plasminogen activator inhibitor-1 (PAI1), SERPINE1 (gene 5054); experiment: BSK_BE3C_PAI1: BioMAP Diversity Plus: BE3C Assay for Plasminogen activator inhibitor-1 (PAI1) Biomarker Activity (AID 2283037); details: primary human bronchial epithelial cells; actives raise or lower the signal
Outline: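 In this multiplexed primary-cell system, bronchial epithelial cells receive test chemical and are sampled at 24 h. PAI-1 is read by ELISA, with DMSO serving as negative control for bidirectional fitting.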

[3] = read-out: Urokinase-type plasminogen activator receptor (uPAR), PLAUR (gene 5329); experiment: BSK_BE3C_uPAR: BioMAP Diversity Plus: BE3C Assay for Urokinase-type plasminogen activator receptor (uPAR) Biomarker Activity (AID 2283039); details: primary human bronchial epithelial cells; actives raise or lower the signal
Outline: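 Chemically treated human bronchial epithelial cells (lung primary) are assayed for uPAR by ELISA after 24 h, with data fitted in both directions using DMSO as negative control.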

[4] = read-out: Interleukin-6 (IL6), IL6 (gene 3569); experiment: BSK_CASM3C_IL6: BioMAP Diversity Plus: CASM3C Assay for Interleukin-6 (IL6) Biomarker Activity for (AID 2283040); details: primary human coronary artery smooth muscle cells; actives raise or lower the signal
[5] = read-out: Tissue plasminogen activator (tPA), PLAT (gene 5327); experiment: BSK_BE3C_tPA: BioMAP Diversity Plus: BE3C Assay for Tissue plasminogen activator (tPA) Biomarker Activity (AID 2283041); details: primary human bronchial epithelial cells; actives raise or lower the signal
Outline: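 Using human lung primary bronchial epithelial cells, tPA was measured by ELISA 24 h after dosing; data fitted relative to DMSO.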

[6] = read-out: Interleukin-8 (IL8), CXCL8 (gene 3576); experiment: BSK_CASM3C_IL8: BioMAP Diversity Plus: CASM3C Assay for Interleukin-8 (IL8) Biomarker Activity (AID 2283042); details: primary human coronary artery smooth muscle cells; actives raise or lower the signal;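 note: IL-8 protein level quantified by ELISA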
[7] = read-out: Human Leukocyte Antigen - DR isotype (HLADR), HLA-DRA (gene 3122); experiment: BSK_CASM3C_HLADR: BioMAP Diversity Plus: CASM3C Assay for Human Leukocyte Antigen - DR isotype (HLADR) Biomarker Activity (AID 2283043); details: primary human coronary artery smooth muscle cells; actives raise or lower the signal;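 note: cell-surface HLA-DR protein level quantified by ELISA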
[8] = read-out: Macrophage colony-stimulating factor (MCSF), CSF1 (gene 1435); experiment: BSK_CASM3C_MCSF: BioMAP Diversity Plus: CASM3C Assay for Macrophage colony-stimulating factor (MCSF) Biomarker Activity (AID 2283044); details: primary human coronary artery smooth muscle cells; actives raise or lower the signal;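 note: M-CSF protein amount quantified by ELISA after 24 h exposure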
[9] = read-out: Low-density lipoprotein receptor (LDLR), LDLR (gene 3949); experiment: BSK_CASM3C_LDLR: BioMAP Diversity Plus: CASM3C Assay for Low-density lipoprotein receptor (LDLR) Biomarker Activity (AID 2283045); details: primary human coronary artery smooth muscle cells; actives raise or lower the signal;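 note: LDLR protein level on the cell surface quantified by ELISA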
[10] = read-out: Monocyte Chemoattractant Protein-1 (MCP1), CCL2 (gene 6347); experiment: BSK_CASM3C_MCP1: BioMAP Diversity Plus: CASM3C Assay for Monocyte Chemoattractant Protein-1 (MCP1) Biomarker Activity (AID 2283046); details: primary human coronary artery smooth muscle cells; actives raise or lower the signal;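 note: MCP-1 level quantified by ELISA 24 h after dosing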
[11] = BSK_CASM3C_Proliferation: Cell Proliferation Assessment in the BioMAP Diversity Plus: CASM3C Assay (AID 2283047); details: primary human coronary artery smooth muscle cells;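 note: sulforhodamine B total protein stain as relative cell number at 560 nm; sub-confluent cells exposed 48 h before staining; fitted both ways against DMSO so gain or loss of cell number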
[12] = read-out: Monokine induced gamma interferon (MIG), CXCL9 (gene 4283); experiment: BSK_CASM3C_MIG: BioMAP Diversity Plus: CASM3C Assay for Monokine induced gamma interferon (MIG) Biomarker Activity (AID 2283048); details: primary human coronary artery smooth muscle cells; actives raise or lower the signal;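 note: MIG protein level measured by ELISA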
[13] = read-out: serum amyloid A (SAA), SAA1 (gene 6288); experiment: BSK_CASM3C_SAA: BioMAP Diversity Plus: CASM3C Assay for serum amyloid A (SAA) Biomarker Activity (AID 2283049); details: primary human coronary artery smooth muscle cells; actives raise or lower the signal;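 note: SAA protein level quantified by ELISA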
[14] = BSK_CASM3C_SRB: Viability Assessment in the BioMAP Diversity Plus: CASM3C Assay (AID 2283050); details: primary human coronary artery smooth muscle cells;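 note: total protein by SRB staining as cytotoxicity measure in parallel cultures; cells exposed to compound for 24 h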
[15] = read-out: Thrombomodulin, THBD (gene 7056); experiment: BSK_CASM3C_Thrombomodulin: BioMAP Diversity Plus: CASM3C Assay for Thrombomodulin Biomarker Activity (AID 2283051); details: primary human coronary artery smooth muscle cells; actives raise or lower the signal;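 note: thrombomodulin protein level measured by ELISA 24 h after dosing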
[16] = read-out: Tissue Factor, F3 (gene 2152); experiment: BSK_CASM3C_TissueFactor: BioMAP Diversity Plus: CASM3C Assay for Tissue Factor Biomarker Activity (AID 2283052); details: primary human coronary artery smooth muscle cells; actives raise or lower the signal;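 note: cell surface tissue factor protein level read by ELISA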
[17] = read-out: Interferon-gamma inducible Protein 10 (IP10), CXCL10 (gene 3627); experiment: BSK_hDFCGF_IP10: BioMAP Diversity Plus: hDFCGF Assay for Interferon-gamma inducible Protein 10 (IP10) Biomarker Activity (AID 2283053); details: primary human foreskin fibroblasts; actives raise or lower the signal
Outline: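 Chemical-treated human skin fibroblasts (primary) were sampled at 24 h for IP-10 by ELISA. Both increases and decreases relative to DMSO were scored.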

[18] = read-out: Urokinase-type plasminogen activator receptor (uPAR), PLAUR (gene 5329); experiment: BSK_CASM3C_uPAR: BioMAP Diversity Plus: CASM3C Assay for Urokinase-type plasminogen activator receptor (uPAR) Biomarker Activity (AID 2283054); details: primary human coronary artery smooth muscle cells; actives raise or lower the signal;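 note: cell-surface uPAR protein level quantified by ELISA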
[19] = read-out: Vascular cell adhesion molecule 1 (VCAM1), VCAM1 (gene 7412); experiment: BSK_CASM3C_VCAM1: BioMAP Diversity Plus: CASM3C Assay for Vascular cell adhesion molecule 1 (VCAM1) Biomarker Activity (AID 2283055); details: primary human coronary artery smooth muscle cells; actives raise or lower the signal;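 note: VCAM-1 protein level quantified by ELISA on the cells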
[20] = read-out: urokinase plasminogen activator (uPA), PLAU (gene 5328); experiment: BSK_BE3C_uPA: BioMAP Diversity Plus: BE3C Assay for urokinase plasminogen activator (uPA) Biomarker Activity (AID 2283038); details: primary human bronchial epithelial cells; actives raise or lower the signal;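 note: uPA protein level quantified by ELISA in cell cultures; uPA read one day after compound addition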
Outline: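 Measured by ELISA: uPA from human primary bronchial epithelial cells 24 h after chemical treatment. Values derive from bidirectional curve fitting with DMSO serving as negative control. Total protein by SRB staining in parallel wells flagged overt cytotoxicity.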

Measured: AC50

Nc1ccc(N=Nc2ccccc2)cc1
active: [7] 16.8 µM | [17] 29.3 µM | [18] 3.9 µM
inactive: [1] | [2] | [3] | [4] | [5] | [6] | [8] | [9] | [10] | [11] | [12] | [13] | [14] | [15] | [16] | [19]

CC(C)COC(=O)c1ccccc1C(=O)OCC(C)C
active: [15] 20 µM | [17] 30.3 µM
inactive: [1] | [2] | [3] | [4] | [5] | [6] | [7] | [8] | [9] | [10] | [11] | [12] | [13] | [14] | [16] | [18] | [19]

Clc1ccc(C(c2ccc(Cl)cc2)C(Cl)Cl)cc1
inactive: [3] | [4] | [5] | [6] | [12] | [13] | [14] | [19]
active: [1] 34.6 µM | [2] 34.4 µM | [7] 25.2 µM | [8] 15.2 µM | [9] 5.11 µM | [10] 32.1 µM | [11] 32.1 µM | [15] 24.1 µM | [16] 26.4 µM | [17] 9.7 µM | [18] 36.7 µM

[Cl-].[Cl-].[Hg+2]
active: [1] 30.9 µM | [2] 30.9 µM | [3] 31.5 µM | [4] 31.9 µM | [5] 31.8 µM | [6] 35.5 µM | [7] 25.4 µM | [8] 26.5 µM | [9] 34.8 µM | [10] 33.5 µM | [11] 29.3 µM | [12] 33.9 µM | [13] 30.6 µM | [14] 36.6 µM | [15] 5.21 µM | [16] 32.6 µM | [17] 11.5 µM | [18] 34.4 µM | [19] 26.5 µM

Nc1ccc(Cc2ccc(N)cc2)cc1
inactive: [1] | [2] | [3] | [4] | [5] | [6] | [7] | [8] | [9] | [10] | [11] | [12] | [13] | [14] | [15] | [16] | [17] | [18] | [19]

C[C@]12C=CC3=C4CCC(=O)C=C4CC[C@H]3[C@@H]1CC[C@@H]2O
active: [4] 13 µM | [5] 3.97 µM
inactive: [1] | [2] | [3] | [6] | [7] | [8] | [9] | [10] | [11] | [12] | [13] | [14] | [15] | [16] | [17] | [18] | [19]

O=C(Nc1ccccc1)c1ccccc1I
inactive: [1] | [2] | [3] | [4] | [5] | [6] | [7] | [8] | [9] | [10] | [11] | [12] | [13] | [14] | [15] | [16] | [17] | [18] | [19]

Cc1cccc(N)c1N
inactive: [1] | [2] | [3] | [4] | [5] | [6] | [7] | [9] | [10] | [11] | [12] | [13] | [14] | [16] | [17] | [18]
active: [8] 3.73 µM | [15] 9.78 µM | [19] 13.8 µM

Oc1ccc2ccc3cccc4ccc1c2c34
inactive: [20] | [4] | [6] | [8] | [10] | [12] | [16] | [19]
active: [2] 27.5 µM | [3] 33 µM | [5] 36.1 µM | [7] 13.7 µM | [9] 10.5 µM | [13] 30.4 µM | [14] 30.1 µM | [15] 16.3 µM | [17] 10.3 µM | [18] 27 µM

O=C(Oc1ccc(Br)cc1)N1CCN2CCC1CC2
inactive: [1] | [2] | [3] | [4] | [5] | [6] | [7] | [8] | [9] | [10] | [11] | [12] | [13] | [14] | [15] | [16] | [17] | [18] | [19]

COC(=O)Nc1nc2ccccc2[nH]1
active: [7] 5.43 µM | [11] 8.49 µM | [18] 9.38 µM
inactive: [1] | [2] | [3] | [4] | [5] | [6] | [8] | [9] | [10] | [12] | [13] | [14] | [15] | [16] | [17] | [19]

Brc1ccc(Oc2ccccc2)cc1
inactive: [1] | [2] | [3] | [4] | [5] | [6] | [7] | [8] | [9] | [10] | [11] | [12] | [13] | [14] | [15] | [16] | [17] | [18] | [19]

CCCCOC(=O)c1ccccc1C(=O)OCc1ccccc1
inactive: [1] | [2] | [3] | [4] | [5] | [6] | [7] | [8] | [9] | [10] | [11] | [12] | [13] | [14] | [16] | [17] | [18] | [19]
active: [15] 20 µM

CCCCCCCCCCCCCN1CC(C)OC(C)C1 (stereo not given)
inactive: [1] | [2] | [3] | [4] | [5] | [6] | [7] | [8] | [9] | [10] | [11] | [12] | [13] | [14] | [15] | [16] | [17] | [18] | [19]
